# Laboratory results from PubChem BioAssay AID624173 (National Center for Advancing Translational Sciences (NCATS), 2012).
# The whole screen tested about 410,000 compounds, of which about 490 (0.12%) were called active. Entries that show only a call come without a potency. About 1% were inconclusive and are not listed. Calls follow the shape of the dose curve; as a rule, active = well fitted inhibition curve with a large enough effect; inconclusive = small, poorly fitted or top-dose-only effect; inactive = flat fitted curve, though single readings scatter. The full list was thinned out, with actives kept by preference.
# Biological target: pyruvate kinase (Trypanosoma brucei) (UniProt Q57TT1)
# Assay: qHTS of Trypanosoma Brucei Inhibitors; also: nearly all actives have a fitted effect of over 50% in size
# Settings: TbPYK enzyme, Kinase-Glo Plus ATP luminescence, 45 min; series mostly up to 76.8 µM
# Source text: Members of the Trypanosomatidae family of parasitic protozoans cause a spectrum of diseases throughout the tropical and subtropical world. Sleeping sickness, caused by two subspecies of Trypanosoma brucei, is endemic to areas of sub-Saharan Africa, while Chagas' disease, a manifestation of Trypanosoma cruzi infection, is prevalent throughout Central and South America. In addition, many species of Leishmania are responsible for a range of cutaneous and visceral diseases, causing ulcers, destructive lesions and kalaazar, a lethal infection of the viscera. These diseases cause severe public health and economic burdens on populations that are often already caught in a tragic cycle of poverty, poor nutrition and disease. Collectively, parasites of the trypanosomatid family infect 30 million people worldwide (~500 million live in endemic areas), and account for ~130K deaths annually. Existing treatments have developed little in the past 50 years, and suffer from toxicity, poor efficacy and resistance; the goal of this project is to develop lead drugs that will be suitable for entry into pre-clinical trials.
# Glycolysis in axenically cultured T. cruzi, representing the intracellular pathogenic stage, is also essential for these parasites. {Engel, 1987} This project aims to discover and optimize selective inhibitors of the glycolytic enzyme pyruvate kinase (PYK) from Trypanosoma brucei, the parasite that causes sleeping sickness. […] Trypanosomatid PYKs show significant differences from their human counterparts including only 47-50% sequence identity and different allosteric and activation properties.{Callens, 1992} To this end, a qHTS was done against the MLSMR to discover inhibitors.
# NIH Molecular Libraries Probe Production Network [MLPCN]
# NIH Chemical Genomics Center [NCGC]
# PI Name: Malcolm Walkinshaw, University of Edinburgh
# 2 uL of TbPYK/substrate buffer (columns 1-3, 5-48) are dispensed into Greiner white solid bottom 1536-well assay plates; column 4 receives only TEA buffer as 0x TbPYK controls. Compounds are then transferred via Kalypsys pin tool equipped with 1536-pin array (10 nL slotted pins, V&P Scientific, San Diego, CA). Following addition of compound, 2 uL of ADP (130 uM final concentration, all columns) is added to initiate the reaction. The plates are then incubated at room temperature for 45 minutes. Kinase-Glo Plus reagent is added (3 uL) and plates incubated for 10 minutes, before being transferred to a ViewLux high-throughput CCD imager (PerkinElmer) wherein single end-point measurements of luminescence are acquired using a clear filter. All reagents are diluted in an assay buffer consisting of 50 mM TEA (pH 7.2), 100 mM KCl, 10 mM MgCl2, 0.05% BSA and 0.01% Tween-20.
# All screening operations will be performed on a fully integrated robotic system (Kalypsys, San Diego, CA) containing one RX-130 and two RX-90 anthropomorphic robotic arms (Staeubli, Duncan, SC). Library plates will be screened starting from the lowest and proceeding to the highest concentration. Vehicle-only plates, with DMSO being pin-transferred to columns 5-48, will be inserted uniformly at the beginning and the end of each library in order to monitor and record any shifts in the background, which can be affected by reagent dispensers or loss in enzyme activity over time. Screening data will be corrected, normalized, and concentration-effect relationships will be derived by using publicly-available curve fitting algorithms developed in-house (http://ncgc.nih.gov/pub/openhts).
# Potency is read from the fitted curve at half-maximal effect.
row,Structure (SMILES),Potency
1,Cc1ccnc(SC2CC(=O)N(c3ccccc3)C2=O)n1 (stereo not drawn),inactive
2,O=C(c1cnccn1)N1CCC2(CCN(Cc3cc(C(F)(F)F)cc(C(F)(F)F)c3)CC2)CC1,inactive
3,CCC(CCC(C)C1CCC2C3CC=C4CC(O)CC[C@@]4(C)C3CC[C@@]12C)C(C)C (stereo partly drawn),inactive
4,CC(=O)N1CCC2(CCCN(Cc3ccc(C#N)cc3)C2)CC1,inactive
5,CCCC(=O)O[C@]1(C(=O)COC(=O)CC)CC[C@@H]2[C@@H]3CCC4=CC(=O)CC[C@]4(C)[C@H]3[C@@H](O)C[C@@]21C,inactive
6,O=C(Nc1cccc(F)c1)N1CC2(CCN(C(=O)c3csnn3)CC2)C1,inactive
7,Cc1cc(-c2csc(N)n2)c(C)n1-c1ccccc1,inactive
8,CNC(=O)NC(=O)CSc1nnc(-c2ccc(F)cc2)n1CC1CCCO1 (stereo not drawn),inactive
9,COc1cccc(Nc2ncc3ncc(=O)n(C4CC4)c3n2)c1,inactive
10,COc1ccccc1CN1CC2(CCN(S(=O)(=O)c3ccccc3)CC2)C1,inactive
11,COc1ccc(Cl)cc1NC(=O)CCn1c(=O)c2cccn2c2ccccc21,inactive
12,c1csc(CN2CC3(CCNCC3)C2)n1,inactive
13,Cc1ccc(C)c2c1cc(C)c1nnc(SCC(=O)Nc3cccc(C(=O)O)c3)n12,6.31 µM (active)
14,O=C(Nc1cccc(F)c1)N1CCC2(CC1)CCN(S(=O)(=O)c1ccccc1)CC2,inactive
15,S=c1[nH]nc(-c2ccc(Cl)cc2)n1CC1CCCO1 (stereo not drawn),10 µM (active)
16,COc1ccc(C(=O)N2CCC3(CC2)CCN(c2ccccn2)CC3)cc1,inactive
17,O=C1C(c2[nH]c3ccccc3c2O)=Nc2ccccc21,inactive
18,COc1ccc(S(=O)(=O)NCC(c2ccc(N(C)C)cc2)N2CCCC2)cc1 (stereo not drawn),inactive
19,COc1ccccc1OCCCn1c(-c2ccc(Cl)cc2)nc2ccccc2c1=O,inactive
20,COc1ccc(Cn2ccn(CC(=O)Nc3cc(C)ccc3C)c(=O)c2=O)cc1,inactive
21,CC(C)NC(=O)N1CC[C@@]2(CCCN(C(=O)c3ccco3)C2)C1,inactive
22,CCNc1ncc2nc(CCc3ccccc3)c(=O)n(-c3ccc(OC)cc3)c2n1,inactive
23,CS(=O)(=O)N1CCC2(CC1)CN(Cc1cc(C(F)(F)F)cc(C(F)(F)F)c1)C2,inactive
24,COC(=O)N1CCC2(CCCN(Cc3ccccc3OC)C2)CC1,inactive
25,COc1ccc(Oc2ncc3nc(-c4ccc(F)cc4)c(=O)n(C)c3n2)cc1,inactive
26,O=C(c1csnn1)N1CCC[C@@]2(CCN(c3cccc(-c4ccccc4)c3)C2)C1,inactive
27,CNC(C)[C@@H](O)c1ccccc1 (stereo partly drawn),inactive
28,CC(=O)OCC(=O)[C@@]1(O)CC[C@@H]2[C@H]3CCC4=CC(=O)C=C[C@]4(C)[C@]3(F)[C@@H](O)C[C@@]21C,inactive
